# Test results: PubChem BioAssay AID1347041 (National Center for Advancing Translational Sciences (NCATS), 2019)
# Among all 480,000 compounds or so, about 740 (0.15%) were called active. The list comes from a sample in which actives are over-represented; it also holds similar structures and randomly drawn compounds. Values without a mark were called inactive. Rule as the data show it: active = activity change below about -30%; inconclusive = mostly about -25% to -30%; inactive = weaker than that.
# Biological target: L-lactate dehydrogenase A chain (Homo sapiens) (UniProt P00338)
# Test: qHTS assay for inhibitors of human lactate dehydrogenase;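 also: values are at about 110 or 230 µM; plate controls were DMSO wells for no effect and wells without enzyme for full effect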
# Conditions: purified LDHA, NADH/diaphorase-resazurin fluorescence; active compounds read low
# Description: LDH is a key glycolytic enzyme that catalyzes the final step in the glycolytic pathway, reducing pyruvate to lactate and regenerating NAD+ equivalents necessary for continued glycolysis. LDHA has been linked to the carcinogenesis and malignancy in numerous forms of cancers and many other diseases. Consequently, both pharma and academia have invested in significant research efforts to identify small molecule therapeutics. Such attempts have been stalled or abandoned due to limited success in discovering potent and drug-like inhibitors that can be utilized to validate LDHA in vivo as a drug target, a necessary step toward advancing such a molecule towards the clinic Towards this goal we designed and performed a quantitative high-throughput screening (qHTS) campaign to discover novel compounds that are potent inhibitors of LDHA enzyme activity and cancer cell line growth.
# The assay was optimized to 1536-well plates. Briefly, 3 µL of human lactate dehydrogenase 5 (#A38558H, Meridian Life Science, Inc., Memphis, TN) in LDH assay buffer (200 mM Tris HCl pH 7.4, 100 microM EDTA and 0.01% Tween-20) was added to a black solid bottom 1536-well assay plate (Greiner Bio-One) using a BioRAPTR FRD dispenser (Beckman Coulter, Brea, CA). A 1536-well pintool dispenser outfitted with 20 nL pins (Wako Automation, San Diego, CA) was used to transfer 23 nL of DMSO-solubilized compound (both library and vehicle controls) to each 1536-well assay plate. Following compound transfer, 1 µL of substrate solution containing NADH and sodium pyruvate (Sigma-Aldrich, St. Louis, MO) in LDH assay buffer was dispensed via BioRAPTR FRD to initiate the reaction. Final concentrations in the 4 microL reaction volume were 2 nM LDHA enzyme, 0.06 mM NADH and 0.2 mM sodium pyruvate. Following a 5 minute incubation period at room temperature, 1 µL of detection reagent (C. kluyveri diaphorase (Sigma-Aldrich) and resazurin sodium salt (Sigma-Aldrich) in LDH assay buffer) was added to a total volume of 5 µL. Final concentrations of detection reagents were 0.133 mg/mL diaphorase and 37 µM resazurin. Plates were immediately transferred to a ViewLux microplate imager (PerkinElmer, Waltham, MA), and any resulting resorufin fluorescence was measured (ex540, em590 nm) at 0 and 20 minutes. Fluorescence was normalized using enzyme-free and DMSO-treated control wells on each plate.
row,Compound,activity change
1,NS(=O)(=O)c1ccc(N2C(=O)C3C4CC(C(Br)C4Br)C3C2=O)cc1 (stereo not given),-58.8% (active)
2,CCN(CC(=O)Nc1cccc(S(=O)(=O)N2CCCCC2)c1)Cc1ccccc1,-5.08%
3,O=C(Cc1ccsc1)NCCc1ccccc1,-0.295%
4,Cc1cc(/C=C(/C#N)c2nc3ccccc3n2C)cc(C)c1O,-32.2% (active)
5,CC1(C)CC(N2CCN(C(c3ccccc3)c3ccccc3)CC2)=CC(=[N+]2CCCCC2)C1,-64.6% (active)
6,Cc1ccc(N(CC(=O)N2CCN(C/C=C/c3ccccc3)CC2)S(C)(=O)=O)cc1,-0.0793%
7,COC(=O)c1cc(NCC(=O)N2CCNC2=O)ccc1Cl,-2.4%
8,CN(Cc1ccc(OC(F)F)cc1)C(=O)c1nn(Cc2ccccc2)c(=O)c2ccccc12,13.3%
9,O=C(CCc1ncc(-c2ccccc2F)o1)NCc1ccc2c(c1)OCO2,9.36%
10,CC(C)CC(NC(=O)COc1ccc(Oc2ccccc2)cc1)C(=O)O (stereo not given),-0.172%
11,Cc1ccc(C)c(-n2c3c(cc(C#N)c2=O)C(=O)CC(c2ccccc2)C3)c1 (stereo not given),-0.429%
12,Cc1cc(OC(=O)c2c(Cl)cccc2Cl)nc(C)n1,-6.35%
13,CCc1nn2c(=O)cc(CN(CC)Cc3ccc(OC)cc3)nc2s1,0.31%
14,N#Cc1cc(NCC(=O)N2CCNC2=O)ccc1Cl,-31.1% (active)
15,NC(=O)c1ccc(NC(=O)CCc2ncc(-c3c(F)cccc3F)o2)cc1,-1.68%
16,CC1CCC(C(C)C)C(NC(=O)c2ccccc2)C1 (stereo not given),0.148%
17,COc1cc(CN2C(=O)C(=O)c3cccc(C)c32)ccc1OCCC(C)C,5.04%
18,CC/C(=C(/c1ccccc1)c1ccc(OCC[N+](C)(C)C)cc1)c1ccccc1,-30.9% (active)
19,Cc1c(CC(=O)NCCCN2CCOCC2)c(=O)oc2cc(O)ccc12,1.59%
20,CC(=O)Nc1cccc(NC(=O)c2nc(-c3ccccc3)oc2C)c1,-3.27%

row,Compound,activity change
1,Cc1c(C(N)=O)[n+](=O)c2ccccc2n1[O-],-7.73%
2,O=S(=O)(Cc1nnnn1-c1ccc(Br)cc1)c1ccc(F)cc1,-2.83%
3,O=S(=O)(c1ccc2c(c1)OCCO2)c1nc(-c2cccc(Cl)c2)oc1N1CCOCC1,-9.35%
4,O=C(CSc1ccccc1F)c1ccc2c(c1)-c1ccccc1C2,10.6%
5,CC(C)CC(=O)Nc1ccc(N2CCCC2)cc1,39.8%
6,CC(NC(=O)c1cc(Cl)sc1Cl)C12CC3CC(CC(C3)C1)C2 (stereo not given),1.53%
7,Cc1ccc(-c2nc(=N)sn2Cc2ccccc2)cc1,-80.9% (active)
8,O=C(O)c1c(Br)c(Br)c(Br)c(Br)c1C1c2ccc(O)cc2Oc2cc(O)ccc21,-47.5% (active)
9,CCOc1ccccc1NC(=O)Cn1c2ncccc2c(=O)n1-c1ccc(C)c(C)c1,-10%
10,COCCN1C(=O)C(=O)/C(=C(/O)c2ccc3c(c2)OCCO3)C1c1cccc(O)c1 (stereo not given),9.53%
11,O=[N+]([O-])c1cc(S(=O)(=O)Nc2ccc(Cl)cc2)ccc1N/N=C/c1ccccc1C(F)(F)F,3.88%
12,O=C(O)C(Br)Cc1ccc(Cl)cc1Cl (stereo not given),27.6%
13,CCc1n[nH]c(=S)n1/N=C/c1c[nH]c2ccc(Br)cc12,-11%
14,Cc1ccc(NC(=O)C2=Cc3sc4c(c3CS2)CCCC4)c(C)c1,4.96%
15,O=C(O)c1cc(NC(=O)c2ccc(Cl)s2)cc(C(=O)O)c1,-9.52%
16,O=C(O)C1CCN(c2ccc3nnc(C(F)(F)F)n3n2)CC1,-1.19%
17,O=C(O)CCC(=O)O,0.526%
18,COCCCN(C)Cc1cccc(OC)c1,-1.41%
19,CCNC(=O)c1nnc(C(=O)Nc2cccc(Cl)c2)s1,6.18%
20,CCOC(=O)C1=C(CN2CCN(C(=O)OC(C)(C)C)CC2)NC(=O)NC1c1ccccc1OCC (stereo not given),-21.6%

row,Compound,activity change
1,CN1CCN(CCC2(Cc3ccccc3)CCOC(C)(C)C2)CC1 (stereo not given),-4.19%
2,CN(Cc1ccc(Cl)cc1)C(=O)Cn1nnn(-c2cccs2)c1=O,-0.86%
3,Cc1nn(CC(=O)Nc2ccc3c(c2)nc2n3CCN(C)C2)c(=O)c2ccccc12,2.93%
4,CCC(CC)(Cc1nc2ccccc2s1)C(=O)Nc1ccc(N2CCOCC2)cc1,5.36%
5,O=C(Cc1c[nH]c2ccccc12)Nc1cc(F)cc(F)c1,0.607%
6,CCn1c(SCC(=O)NCC(F)(F)F)nnc1-c1ccncc1,-0.908%
7,CC(=O)c1ccccc1NC(=O)c1ccccc1Cc1ccccc1,-24.1%
8,Cn1c(=O)c2c(ncn2CC(=O)Nc2cccc(F)c2)n(C)c1=O,0.764%
9,CCN(c1ccccc1)c1nnc(NC(=O)Nc2ccccc2OC)s1,-2.61%
10,CCc1ccc(NC(=O)CSc2nccn2Cc2ccccc2OC)cc1,8.74%
11,Cc1c(C(=O)C(=O)NC(C)c2ccccc2)c2ccccc2n1C (stereo not given),-3.86%
12,O=C(O)C(Sc1nc(-c2ccccc2)cc(C(F)(F)F)n1)c1ccccc1 (stereo not given),13.5%
13,CN1CCN(CCCCOc2ccccc2-c2ccccc2)CC1,-36.2% (active)
14,CCCNC(=O)C(C)NC(=O)COc1ccccc1NC(C)=O (stereo not given),-1.76%
15,CCN(CC)S(=O)(=O)c1ccc(N2CCCC2)c(NS(=O)(=O)c2cccs2)c1,-11.2%
16,CCCOc1ccc(N2C(=O)CC(N(CCc3ccc(S(N)(=O)=O)cc3)C(C)=O)C2=O)cc1 (stereo not given),-18%
17,CCCCOc1ccc(C(=O)NO)cc1,12.4%
18,COc1cccc(CNC(C)C(=O)Nc2ccc(S(=O)(=O)N3CCCC3)cc2)c1 (stereo not given),-0.452%
19,Cc1cc(Nc2cccc(Cl)c2)n2nc(Cc3ccccc3)nc2n1,-15%
20,CC(C)CCn1c(=O)[nH]c(=O)c2c3c(cnc21)C(=O)CC(c1ccc(F)cc1)C3 (stereo not given),8.23%
